Assay outcomes: PubChem, National Center for Advancing Translational Sciences (NCATS)
A selection: hits, their analogues and other compounds. The true share with any hit is near 4.6%.
D1 ag = human D1 receptor agonism. 1% of 360,000 active. HEK293 T-REx D1 cells, calcium flux, agonist mode. activation, % at 2 µM; in the data active = activation above about 30%; also: 0% is about no effect
Target sequence (P21728 whole entry, looked up): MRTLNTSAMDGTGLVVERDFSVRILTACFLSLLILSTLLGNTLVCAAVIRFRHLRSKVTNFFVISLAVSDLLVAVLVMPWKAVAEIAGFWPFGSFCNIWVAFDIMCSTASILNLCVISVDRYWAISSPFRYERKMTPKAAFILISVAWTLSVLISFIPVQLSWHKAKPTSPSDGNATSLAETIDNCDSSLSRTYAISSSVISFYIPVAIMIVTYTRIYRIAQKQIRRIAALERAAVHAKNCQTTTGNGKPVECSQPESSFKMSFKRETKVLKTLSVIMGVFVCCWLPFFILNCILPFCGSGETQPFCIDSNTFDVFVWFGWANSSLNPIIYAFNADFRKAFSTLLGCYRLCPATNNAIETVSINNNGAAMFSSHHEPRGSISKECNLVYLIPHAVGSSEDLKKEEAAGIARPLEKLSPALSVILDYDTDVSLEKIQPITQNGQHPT
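Agonism was scored from calcium flux recorded over 180 s (1 read/s) after pintool compound addition, following a 10-cycle baseline. Cells were inducible force-coupled HEK293 TREx D1, plated overnight at 30 C and loaded with no-wash calcium dye.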
D1 PAM = human D1 dopamine receptor positive modulation; AID 504651; potentiation, % at 10 µM; HEK293 TREx D1 cells, calcium flux, dopamine EC20 potentiation; 0.036% of 360,000 active; in the data active = potentiation above about 30%; also: 0% is about no effect
D1 antag = antagonists of human D1 dopamine receptor; HEK293 TREx D1 cells, calcium flux, dopamine EC80; active compounds read low; activity change, negative = inhibition, % at 10 µM; 3.2% of 360,000 active; in the data active = activity change below about -30%; also: % is scaled to controls: 0 for no effect and ±100 for the full control effect
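Compound effects on dopamine-evoked calcium signalling were measured in tetracycline-induced HEK293 Trex D1 cells. Dopamine at EC80 followed a 180 s compound pre-read, and fluorescence was tracked kinetically for 180 s more.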
TRHR agonist-1 = TRH receptor (human) agonism | activation, % at 2 µM | TRHR cells, calcium flux fluo-8, FDSS agonist mode | 0.18% of 360,000 active | P34981; in the data active = activation above about 30%; also: 0% is about no effect
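TRHR-expressing cells loaded with fluo-8 calcium dye; 23 nL library compound pin-transferred, kinetic FDSS fluorescence (Ex 480/Em 530) recorded about 180 s for agonist-induced calcium release, before a 10 nM TRH EC20 addition for potentiator mode.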
TRHR enhancer-1 = allosteric enhancers of human TRH receptor | P34981 | TRHR cells, fluo-8 calcium fluorescence, EC20 TRH enhancement | enhancement, % at 2 µM | 0.66% of 360,000 active | AID 493056; in the data active = enhancement above about 30%; also: 0% is about no effect
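TRHR-expressing cells loaded with fluo-8 calcium dye were read kinetically (ex 480/em 530) during compound addition, then stimulated with an EC20 of TRH (10 nM final). Enhancement of the Gq-mediated intracellular calcium response was scored.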
TRHR enhancer-2 = confirmation of human TRH receptor allosteric enhancers; shares compounds with TRHR enhancer-1; TRH receptor cell assay, enhancer confirmation qHTS; activity change, negative = inhibition, % at 46.1 µM; 970 tested, under 10 active; AID 493076;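 also: compound effect scored on response to added TRH at EC20 of 10 nM; 0% is about no effect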
TRHR agonist-2 = human TRH receptor agonism confirmation | TRHR-expressing cells, agonist activation read-out | shares compounds with TRHR enhancer-1 | 8% of 970 active | Potency, µM (series often up to 46.1 µM), inactives show top-dose activation, actives largely listed as activators; also: potency is read from the fitted curve at half-maximal effect; 0% is about no effect; nearly all actives have a fitted effect of over 75% in size
Starred values were filed as active, the others as inactive; ! = repeats disagree. Unless noted, calls follow the shape of the dose curve; as a rule, active = well fitted curve in the direction sought with a large enough effect; inconclusive = small, poorly fitted or top-dose-only effect, or another doubt; inactive = no such curve, though single readings can be large; an effect the other way counts as inactive or inconclusive.

Screening O=C(CCCn1c(=S)[nH]c2cc3c(cc2c1=O)OCO3)NCc1ccccc1Cl returned D1 ag 1.4, D1 PAM 1.3, D1 antag 5.6, TRHR agonist-1 -1.9, TRHR enhancer-1 46.0*, TRHR enhancer-2 -3.8 and TRHR agonist-2 0.3%.
COc1ccc(NC(=O)Cn2nnc(-c3ccccc3NS(=O)(=O)c3ccc(OC)cc3)n2)cc1 was read as D1 ag 0.0, D1 PAM -1.9, D1 antag 7.6, TRHR agonist-1 0.1, TRHR enhancer-1 41.1*, TRHR enhancer-2 4.6 and TRHR agonist-2 -0.4%.
Screening Cc1ccc(S(=O)(=O)c2cn(CC(=O)Nc3ccccc3)c3cc4c(cc3c2=O)OCO4)cc1 returned D1 ag 1.9, D1 PAM 2.6, D1 antag -8.3, TRHR agonist-1 2.0 and TRHR enhancer-1 -7.2.
`Nc1nc(SCc2c(Cl)cccc2Cl)n[nH]1` gave D1 ag -0.3, D1 PAM -9.4, D1 antag -23.3, TRHR agonist-1 -0.6, TRHR enhancer-1 44.9*, TRHR enhancer-2 1.0 and TRHR agonist-2 3.7%.
Screening COc1ccccc1NC(=O)CC1COc2ccccc2O1 (configuration not stated) returned D1 ag 1.3, D1 PAM -4.0, D1 antag 9.1, TRHR agonist-1 -0.4, TRHR enhancer-1 46.5*, TRHR enhancer-2 4.7 and TRHR agonist-2 1.4%.
Screening C=CCC1S/C(=N/N=C/c2cccs2)NC1=O (configuration not stated) returned D1 ag -0.6, D1 PAM -5.7, D1 antag -13.1, TRHR agonist-1 -0.7 and TRHR enhancer-1 8.2.
For COc1ccc(NS(=O)(=O)c2cc(-c3onc(C)c3C)ccc2C)c(OC)c1 the results were D1 ag 0.7, D1 PAM 2.3, D1 antag 7.1, TRHR agonist-1 0.3 and TRHR enhancer-1 13.4.
For CC(=O)c1ccc(OCc2cc(C(=O)N3CCOCC3)no2)cc1 the results were D1 ag 3.7, D1 PAM 2.4, D1 antag 3.4, TRHR agonist-1 -0.5 and TRHR enhancer-1 -1.7.
CCCC(=O)NC(C)c1nc2ccccc2n1CC (configuration not stated) was read as D1 ag 2.0, D1 PAM -8.2, D1 antag 0.3, TRHR agonist-1 0.0, TRHR enhancer-1 44.8*, TRHR enhancer-2 -6.2 and TRHR agonist-2 0.4%.
Screening CCC1N=C(SC)NC(C)=C1C(=O)c1ccccc1 (configuration not stated) returned D1 ag 2.9, D1 PAM -2.5, D1 antag 8.0, TRHR agonist-1 -0.2 and TRHR enhancer-1 -0.4.
Screening Clc1cccc(-c2ccc(CNCCSc3nnnn3-c3ccccc3)o2)c1 returned D1 ag 10.2, D1 PAM -0.1, D1 antag -22.1, TRHR agonist-1 0.3 and TRHR enhancer-1 2.4.
For O=S(=O)(NC1CCCCC1N1CCN(c2ccccc2F)CC1)c1ccc(Cl)cc1 (configuration not stated) the results were D1 ag 6.5, D1 PAM -4.5, D1 antag -8.9, TRHR agonist-1 33.0*, TRHR enhancer-1 -9.0, TRHR enhancer-2 -10.2 and TRHR agonist-2 inconclusive.
`Cc1cc(SC(C)C(=O)NCC(=O)Nc2ccc(F)c(F)c2F)nc2ccccc12` (configuration not stated) gave D1 ag 0.9, D1 PAM 2.4, D1 antag 4.0, TRHR agonist-1 0.1, TRHR enhancer-1 43.5*, TRHR enhancer-2 inconclusive and TRHR agonist-2 2.4%.
For Cc1cc(C)cc(OCC(=O)Nc2c(C)ccc3nsnc23)c1 the results were D1 ag -0.1, D1 PAM -0.5, D1 antag 8.0, TRHR agonist-1 -0.5 and TRHR enhancer-1 -1.3.
For CNCc1cc(Br)c(OCC(=O)Nc2ccccc2OC)c(OC)c1 the results were D1 ag 13.6, D1 PAM -3.5, D1 antag 2.7, TRHR agonist-1 2.0 and TRHR enhancer-1 4.2.
COc1cc(CNC(C)C23CC4CC(CC(C4)C2)C3)ccc1OCC(=O)NC(C)(C)C (configuration not stated) was read as D1 ag 37.2*, D1 PAM 0.3, D1 antag 2.1, TRHR agonist-1 43.3*, TRHR enhancer-1 -16.2, TRHR enhancer-2 -2.1 and TRHR agonist-2 inconclusive.
`CCCCCOC(=O)c1ccc(Nc2nc(C(=O)OCC)nc3ccccc23)cc1` gave D1 ag -0.9, D1 PAM -0.1, D1 antag 4.5, TRHR agonist-1 0.2 and TRHR enhancer-1 -1.1.
For CCOC(=O)c1cnc(-n2nc(C)cc2C)nc1Nc1ccc(OC)cc1 the results were D1 ag 2.2, D1 PAM -2.2, D1 antag -19.3, TRHR agonist-1 0.1, TRHR enhancer-1 41.5*, TRHR enhancer-2 -2.5 and TRHR agonist-2 inconclusive.
Cc1ccc(C)c(NC(=O)C[n+]2ccccc2)c1 was read as D1 ag 1.1, D1 PAM 29.8, D1 antag 10.8, TRHR agonist-1 0.0, TRHR enhancer-1 64.6*, TRHR enhancer-2 3.5 and TRHR agonist-2 -0.6%.
For COC(=O)c1ccc(NC(=O)N2CCc3c([nH]c4ccccc34)C2c2ccc(C)cc2)cc1 (configuration not stated) the results were D1 ag 17.0, D1 PAM -4.1, D1 antag -21.2, TRHR agonist-1 -1.7 and TRHR enhancer-1 2.3.
`COc1ccccc1N1CCN(C(=O)c2cc3ccc4ccc(C)[nH]c4c3n2)CC1` gave D1 ag 2.8, D1 PAM 3.0, D1 antag -2.6, TRHR agonist-1 -0.7 and TRHR enhancer-1 -7.0.
Screening O=C(CNC(=O)c1ccco1)Nc1ccc(OC(F)F)cc1 returned D1 ag 3.3, D1 PAM -5.6, D1 antag 6.2, TRHR agonist-1 0.5, TRHR enhancer-1 50.5*, TRHR enhancer-2 -3.5 and TRHR agonist-2 -0.7%.
Cn1c(=O)c([N+](=O)[O-])c(NCCc2ccccc2)c2ccccc21 was read as D1 ag 0.9, D1 PAM 1.5, D1 antag 16.7, TRHR agonist-1 0.1 and TRHR enhancer-1 -5.5.
For CSc1ccc(-c2nnc(NC(=O)c3ccc4c(c3)OCCO4)o2)cc1 the results were D1 ag 3.1, D1 PAM -1.6, D1 antag -7.5, TRHR agonist-1 -0.2 and TRHR enhancer-1 3.7.
OCCc1ccc(O)c(-n2nc3ccccc3n2)c1 was read as D1 ag 4.0, D1 PAM 0.2, D1 antag -6.6, TRHR agonist-1 0.2, TRHR enhancer-1 44.1*, TRHR enhancer-2 -0.1 and TRHR agonist-2 6.5%.
